Among all 290,000 compounds or so, about 1,800 (0.62%) were called active. The sample holds actives, similar compounds and a random draw of the others, so the mix is not that of the screen. Values without a mark were called inactive. No stated cut-off is given here; in the data, active means inhibition above about 50%; inactive means the rest.

By inhibition is commonly meant the drop in the measured response relative to a control, in per cent.

The nature of this experiment: NOD2 signaling inhibitors, cell-based, luminescence, uHTS, HEK293 (AID 1566). The conditions noted are these: HEK293 NOD2/NF-kB luciferase reporter, at 4 µM, hits give high values. On the technique in general: Reporter assays use an easily measured gene product as a stand-in for the process of interest.
In the case of `Nc1cc(S(=O)(=O)N2CCCCC2)ccc1N1CCOCC1`, the inhibition was 9.9%. As for `COc1ccc(-c2csc(/C(C#N)=C\c3ccc(OC)c([N+](=O)[O-])c3)n2)cc1`, the inhibition is 25.7%. `Cc1cccc(OCC(=O)N/N=C2/SCC(=O)N2Cc2ccco2)c1`: the inhibition was 14.5%. For `CCn1c(C)c2c(C)nnc(C)c2c1C`, the inhibition was 8.3%. In the case of `O=C(OC1CCCCC1)c1ccc(NC(=O)C2CCCCC2)cc1` it was 8.6%; in that of `CCOc1ccc(-c2nc(CSCC(=O)NCc3ccco3)c(C)o2)cc1`, 9.4%; in that of `CCc1n(CC(O)COCC2CC=CCC2)c2ccccc2[n+]1C` (stereo not drawn), 55.3% (active). As for `Cc1ccccc1CSc1nc2ccccc2c(=O)[nH]1`, the inhibition was -3.5%.

For `COc1ccc(-c2csc(/C(C#N)=C\c3ccc(O)c([N+](=O)[O-])c3)n2)cc1OC`, the inhibition is -7.4%.

On to `Cc1cc(/C=c2/sc3nc4ccccc4n3c2=O)c(C)n1-c1ccccn1`, for which the inhibition is 3.6%. The same measure for `CCOCC(=O)Nc1ccccc1C(=O)O`: 5.3%.

Consider `COC(=O)c1ccc(NC(=O)c2ccccc2NS(C)(=O)=O)cc1`, for which the inhibition is 6.5%. The same measure for `O=C(CSc1nc2ccccc2s1)N/N=C/c1ccccc1C(=O)O`: 56.5% (active).

As to `CCOC(=O)N/N=C/c1c(C)nn(-c2ccccc2Cl)c1Cl`, the inhibition is -45.5%.

For `Cc1cc(C2=NNC(=Nc3ccccc3)SC2)c(C)n1C`, the inhibition is -60.1%. In the case of `COc1ccccc1N1CCN(C(=O)CCNS(=O)(=O)c2cc(Br)cnc2N)CC1` it was 21%. Regarding `O=C(NC1=C(NC2CCS(=O)(=O)C2)C(=O)c2ccccc2C1=O)c1ccccc1` (stereo not drawn), the inhibition was 73.2% (active). Turning to `CCN1C=CC(=C2C(=O)c3ccccc3C2=O)C=C1`, the inhibition is 54.1% (active). On to `Cc1ccc(C(=O)Nc2ccc(CC(=O)O)cc2)o1`, for which the inhibition was 7.5%. On to `CC1=CC(=C2C(=O)c3ccccc3C2=O)C=C(C)N1C`, for which the inhibition was -61.9%.

Take `O=C(O)CSc1cc(NS(=O)(=O)c2cccc([N+](=O)[O-])c2)c2ccccc2c1O`: the inhibition is 16.9%. As for `C=CCc1cccc2cc(C(=O)O)c(=O)oc12`, the inhibition was -2.5%. The same measure for `CCOc1ccc(/C=N/n2c(C)nnc2C)cc1OC`: 8%; for `CC1CCc2c(sc3ncnc(N4CCOCC4)c23)C1` (stereo not drawn): 26%.

On to `CCN(CC)S(=O)(=O)c1ccc(C)c(NC(=O)/C=C/c2cccs2)c1`, for which the inhibition is -13.1%.

Regarding `Cc1ccc(S(=O)(=O)N/N=C\c2ccc([N+](=O)[O-])o2)cc1C`, the inhibition is 33.4%. With `O=[N+]([O-])c1ccc(Nc2ccccc2O)c2nonc12`, the inhibition was 16%. As for `COc1ccccc1N/N=C/c1c(CO)cnc(C)c1O`, the inhibition was -3.8%. Turning to `CC1CC(C)CN(C(=O)c2nn(C)c3c2CSc2ccccc2-3)C1` (stereo not drawn), the inhibition was 51.5% (active). On to `C/C(=N\NC(N)=S)C1=CCC2C3CC[C@H]4CC(O)CC[C@]4(C)C3CC[C@]12C` (stereo partly drawn), for which the inhibition is 54.6% (active). In the case of `COC(=O)C1=C(C)N(CCc2ccc(OC)cc2)C(=O)C1` it was -0.9%; in that of `O=C(CN1C(=O)NC2(CCCC2)C1=O)Nc1ccccc1C(F)(F)F`, 18.6%; in that of `Cc1ncc(CO)c(/C=N/N=C/c2ccccc2O)c1O`, -28%.

Take `CCS(=O)(=O)N1CCN(c2ncnc3sc(C)c(C)c23)CC1`: the inhibition is 18%. As to `COc1ccccc1OCc1nnc(SCC(=O)c2cc(Cl)ccc2OC)o1`, the inhibition was 57.5% (active). The same measure for `CC(C)(C)c1ccc(C(=O)NC(=S)Nc2nc3c(s2)CCCC3)cc1`: 60.3% (active); for `Cc1ccc(CNC(=O)c2ccc(NC(=O)C3=CSCCO3)cc2)cc1`: 8.2%. In the case of `O=C(CCC(=O)Nc1ccc(Cl)cc1Cl)N/N=C/c1ccc([N+](=O)[O-])o1` it was 33.1%; in that of `O=C(O)c1ccc(Nc2nc3ccccc3nc2NS(=O)(=O)c2cccs2)cc1`, 7.1%. With `Nn1c(-c2ccc(F)cc2)nc2ccccc2c1=O`, the inhibition is 12.9%. For `COCCn1c(Cc2cccn2C)nnc1SCC(=O)NCc1ccc2c(c1)OCO2`, the inhibition is 5.3%. Turning to `CCOC(=O)CN1C(=O)S/C(=C/c2ccc(O)c([N+](=O)[O-])c2)C1=O`, the inhibition was -11.2%.

As to `COc1ccccc1/C=C/C(=O)/C=C/c1ccccc1O`, the inhibition was 50.2% (active). The same measure for `CC(=O)Oc1ccc(OC(C)=O)c2c1CC(C)=C(C)C2`: 33.6%; for `CCN=C1NN=C(c2cc(C)n(CCc3ccccc3)c2C)CS1`: 0.1%; for `CCc1nnc(NC(=O)COc2ccccc2[N+](=O)[O-])s1`: -7.9%.

Turning to `Cc1occc1C(=O)n1nnc2ccccc21`, the inhibition was 7.3%. Turning to `CCOC(=O)Cc1nnc2c(Nc3ccc(Cl)cc3)nc3nonc3n12`, the inhibition was 14.5%. In the case of `CCc1ccccc1NC(=O)CN(C)C(=O)CN1C(=O)NC2(CCCCCC2)C1=O` it was 9.4%; in that of `O=S(=O)(Nc1cc(Sc2cccc3cccnc23)c(O)c2ccccc12)c1ccc(F)cc1`, -2.1%; in that of `Cc1nnc(SCc2nnc(-c3ccc(Cl)cc3)o2)n1-c1ccccc1`, -2.6%.

Consider `C=CCn1c(SCc2ccc(Cl)cc2)nc2cc(C(=O)N3CCC(C(N)=O)CC3)ccc2c1=O`, for which the inhibition is 1.8%.

In the case of `Cc1ccc(S(=O)(=O)NCc2ccc(C(=O)N3CCN(c4ccccc4)CC3)cc2)cc1`, the inhibition was 12.6%. On to `CC(NC(=O)Nc1ccccn1)N1C(=O)C2C3C=CC(C3)C2C1=O` (stereo not drawn), for which the inhibition was 15.9%.

As for `Cc1[nH]c2ccccc2c1-c1nc2ccccc2[nH]c1=O`, the inhibition is 4.1%. As for `Nc1nc(-c2cccs2)c(CC(=O)O)s1`, the inhibition was 4.5%.

With `CN(C)S(=O)(=O)c1ccc(Nc2nc(C3CC3)nc3c2nnn3Cc2ccccc2Cl)cc1`, the inhibition is 58.7% (active).

Turning to `CC(C)C(O)(c1ccccc1)C(CN1CCOCC1)c1ccccc1` (stereo not drawn), the inhibition is 56.7% (active). In the case of `CC(=O)Nc1ccc(/C(C)=N/NC(=O)c2ccc(CN3CCOCC3)cc2)cc1` it was 6.9%; in that of `Cc1cc(C)cc(OCC(=O)Nc2ccncc2)c1`, 29.4%; in that of `CC1=C(C)C(=O)C(N2CCOCC2)=CC1=O`, 12.8%. In the case of `COc1ccc(NC(=O)CS(=O)(=O)c2cn(CC(=O)N3CCCC3)c3ccccc23)c(OC)c1` it was -10.2%; in that of `COc1ccc(-n2c(C)cc(C(=O)COC(=O)c3cc(NC(=O)c4cccs4)c(OC)c(OC)c3)c2C)cc1`, 12.4%; in that of `Cc1ccccc1NS(=O)(=O)c1cc(OCC(N)=O)c(C)cc1Cl`, 0.2%.

For `c1ccc(CCSc2nccn2-c2ccccc2)cc1`, the inhibition is -141%. For `COc1ccc(-n2c(Cc3cccn3C)nnc2SCC(=O)Nc2ccc3c(c2)OCCO3)cc1`, the inhibition is 6.8%. The same measure for `Cc1cc(C=C2C(=O)c3ccccc3C2=O)c(C)n1-c1ccc(Cl)cc1`: 19.2%. The same measure for `COc1ccccc1/C=C1\SC(=S)N(CCC(=O)N2CCCCC2CCO)C1=O` (stereo not drawn): 5.9%; for `Cc1ccc(NC(=O)c2cc(C)n(-c3ccccc3)c2C)cc1`: 52% (active). In the case of `COc1ccc(CC(=O)Nc2ccc(OC)nc2)cc1` it was 6.1%. `CCn1c(=O)cc(OCC(=O)N2CCc3ccccc32)c2ccccc21`: the inhibition was 17.9%. The same measure for `COc1cc(S(=O)(=O)N2CCCCCC2)ccc1-n1cnnn1`: 7.9%. The same measure for `COc1ccc(Cl)cc1NC(=O)COc1ccc(S(=O)(=O)N2CCOCC2)cc1C`: 11.3%; for `COC(=O)c1ccc(NC(=O)c2cccc(N3C(=O)C4C5C=CC(C6CC56)C4C3=O)c2)cc1` (stereo not drawn): 58.5% (active); for `COc1ccccc1C(CC(=O)Nc1ccc(Cl)cc1)c1ccc(OC(C)C)cc1` (stereo not drawn): 2.5%. As for `CCOCCCNC(=O)C(NC(=O)CNC(C)=O)c1ccc(C)cc1` (stereo not drawn), the inhibition is 3.7%. As to `Cc1ccc(Sc2ccc(NC(=O)CCl)cc2)cc1C`, the inhibition is 0.9%.

As to `C=CCN=C1NN=C(c2cc(C)n(CCOC)c2C)CS1`, the inhibition was 65.1% (active).

Turning to `Cc1cc(/C=c2\sc3nc4ccccc4n3c2=O)c(C)n1-c1ccc(C(=O)O)cc1`, the inhibition is -0.4%.

With `O=C1CCN(Cc2ccc([N+](=O)[O-])cc2)CCN1[C@H](CO)c1ccccc1`, the inhibition was 8.7%. The same measure for `Cc1ccc2cccc(OCC(=O)c3cc(C)n(Cc4ccco4)c3C)c2n1`: -10.4%. As to `Cc1sc2c(=O)n3c(nc2c1C(=O)NC1CCCCC1)CCCCC3`, the inhibition was 16.8%. Regarding `O=C(O)c1cccc(NC(=S)N/N=C/c2ccccc2OCc2ccc(Br)cc2)c1`, the inhibition is 0.3%. With `Cc1cc(Cl)c(S(=O)(=O)N2CCCC2)cc1OCC(=O)NC1CCCCC1`, the inhibition was 32.3%. In the case of `O=C(O)c1ccc(NCc2ccc3c(c2)OCO3)cc1` it was 6.2%; in that of `CCc1ccc(C(O)(C(C)C)C(CN2CCOCC2)c2ccccc2)cc1` (stereo not drawn), 0.6%.

For `O=C(CCSCc1cccc(Cl)c1)NCCC1=CCCCC1`, the inhibition is 12.1%. Regarding `O=C(Nc1ccc(N2CCOCC2)cc1)Nc1cnsn1`, the inhibition was -3.9%. The same measure for `O=C(NCCCNc1ccnc2cc(Cl)ccc12)c1ccccc1F`: 28.3%. The same measure for `O=C(COc1cccc(C(F)(F)F)c1)Nc1ccc(S(=O)(=O)N2CCCC2)cc1`: -5.9%; for `Cc1ccc(C(=O)NS(=O)(=O)c2ccc(C)cc2)cc1`: -1.5%. Regarding `O=C(NNC(=O)c1ccc[nH]1)Nc1cc(Cl)cc(Cl)c1`, the inhibition was 2.1%.

`CCOC(=O)CNC(=S)N(CCCN1CCN(C)CC1)Cc1cccs1`: the inhibition is -1.4%.

The values above are taken from PubChem BioAssay AID1566 (Sanford-Burnham Center for Chemical Genomics, 2009).
